# Sampled rows, rich in hits. Any-hit rate of the full collection: about 9.5%.
# RE007 growth inh: less growth of the S. pombe RE007 Vpr strain. Potency, µM (top dose mostly 92.2 µM), usual class: inhibitors. 0.21% of 360,000 active. S. pombe RE007 Vpr strain, BacTiter-Glo ATP luminescence, 24 h; active = well fitted falling curve with a large enough effect; inconclusive = small, poorly fitted or top-dose-only effect; inactive = no such curve, though single readings can be large or run the other way; note: nearly all actives have a fitted effect of over 50% in size
#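 Fission yeast RE007 carrying one integrated HIV-1 vpr copy, seeded at OD 0.01 in PMG+AL medium with 23 nL pinned compound. Grown 24 h at 30 degrees; viability read by BacTiter-Glo luminescence after 5 min.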
# SARS PLP yeast: blocks SARS-CoV papain-like protease in a yeast assay | Potency, µM (titrated, usually from 32.9 µM), actives largely listed as activators | 0.19% of 330,000 active | AID 485353 | S. cerevisiae expressing SARS-CoV PLpro, growth rescue; note: nearly all actives have a fitted effect of over 55% in size
# Pf growth 96h: inhibits malaria parasite growth, 96 h. AID 504834. P. falciparum luciferase reporter growth, 96 h. Potency, µM (top dose mostly 28.7 µM), most hits filed as inhibitors. 6.9% of 320,000 active; active = well fitted inhibition curve with a large enough effect; inconclusive = small, poorly fitted or top-dose-only effect, or another doubt; inactive = no such curve, though single readings can be large or run the other way
#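 Readout is luminescence from an integrated firefly luciferase in P. falciparum. Red cells, 2% hematocrit and 0.05% parasitemia final, were cultured with compound through two parasite generations (96 hours) at 37 C, 5% CO2.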
# Pf growth 48h: P. falciparum growth inhibition at 48 hours (one generation); P. falciparum luciferase growth in erythrocytes, 48 h; Potency, µM (highest dose often 28.7 µM), most hits filed as inhibitors; 5.9% of 310,000 active; active = well fitted inhibition curve with a large enough effect; inconclusive = small, poorly fitted or top-dose-only effect, or another doubt; inactive = no such curve, though single readings can be large or run the other way
#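 Erythrocytes infected with P. falciparum carrying an integrated firefly luciferase reporter (2% hematocrit, 0.1% parasitemia final) were exposed to compounds in RPMI 1640 with 0.5% Albumax at 37 C, 5% CO2. Growth inhibition was scored as reduced luminescence.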
# NS1 function inh: influenza NS1 inhibition; Potency, µM (top dose mostly 46.1 µM); 0.4% of 270,000 active; AID 2326; note: actives are rising curves; nearly all actives have a fitted effect of over 50% in size
#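 In this qHTS, NS1 from influenza A is expressed in budding yeast, where it slows growth. Cells are switched from glucose to 2% galactose medium (pH 6.0, -URA), treated with compound, and growth recovery is read at OD600.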
# Numbers stand for hits; – = inactive; ? = inconclusive; · = no result given; [ ] = another dose, or the depositor's remark. Unless noted, calls come from the whole dose curve.
SMILES,RE007 growth inh,SARS PLP yeast,Pf growth 96h,Pf growth 48h,NS1 function inh
COc1ccc(NC(=O)C2CC(c3c(F)cccc3Cl)=NO2)cc1OC (stereo not given),–,–,–,–,–
O=C(CON1C(=O)c2ccccc2C1=O)c1ccccc1,·,·,·,·,–
CC(=O)NC(c1cccs1)c1cc(F)c2cccnc2c1O (stereo not given),·,–,4.65µM,2.94µM,·
COc1cccc(Nc2c(F)c(F)c(F)c(F)c2C(=O)O)c1,–,–,13µM,–,–
Cc1nc(N2CCN(c3ccccn3)CC2)c2c(C)c(C(=O)Nc3ccc(F)cc3F)sc2n1,–,–,–,8.3µM,·
CCC1S/C(=N/N=C/c2cccs2)NC1=O (stereo not given),–,–,?,–,–
O=C(O)c1ccsc1Cc1cccs1,–,·,·,·,·
Cn1nnnc1SCC(=O)N1c2ccccc2Sc2ccccc21,–,–,?,–,–
c1ccc(N(c2ccccc2)c2nc(N3CCCC3)nc(-n3ccnc3)n2)cc1,–,–,?,5.86µM,–
CCN(CC)S(=O)(=O)c1ccc(N2CCOCC2)c(NC(=O)Cc2cccc3ccccc23)c1,–,–,3.7µM,13µM,–
COc1ccc(OC)c(NC(=O)CSc2ncccn2)c1,–,–,–,·,–
Cc1ccc(/C=C/C(O)=C2/C(=O)N(C)C3(C)CC2c2ccccc2O3)cc1 (stereo not given),–,–,–,12µM,–
O=[N+]([O-])c1ncccc1OCc1ccc(Br)cc1F,–,–,–,–,–
CCC1CCCCN1CCN1C(=O)C2C(C(=O)Nc3cccc(OC)c3)C3C=CC2(O3)C1C(=O)NC1CCCCC1 (stereo not given),–,–,–,8.28µM,–
CCCS(=O)(=O)O,·,·,·,·,–
COc1ccc(-n2c(C)cc(-c3csc(N)n3)c2C)cc1,–,–,?,13µM,–
O=[N+]([O-])c1ccc(-c2cnc(SCc3ccccc3Cl)[nH]2)cc1,–,–,?,–,–
CCCC(=O)N1CCN(c2ccc(NC(=O)c3sc4ccccc4c3Cl)cc2)CC1,–,–,4.7µM,?,–
C[C@@H]1CN([C@@H](C)CO)C(=O)CCCn2nncc2CO[C@H]1CN(C)C(=O)C1CC1,–,·,·,·,·
COc1ccccc1NC(=O)CSc1ncn[nH]1,–,–,–,–,–
COc1cc2[nH]c(=O)n(CCC(=O)NCCCN3CCN(c4ccccc4F)CC3)c(=O)c2cc1OC,?,–,?,?,·
C[C@H](NC(=O)C1CCN(C(=O)[C@H](Cc2ccccc2)NC(=O)OC(C)(C)C)CC1)C(=O)O,–,–,–,–[0.00184 µM],–
O=C(CSc1nc(O)cc(=O)n1-c1ccc(Cl)c(Cl)c1)Nc1ccc(Cl)cc1Cl,–,–,–,–,–
CCN(CC)CCOC(=O)c1ccc(NC(=O)CCCN2C(=O)S/C(=C/c3ccc(OC)cc3)C2=S)cc1,–,–,–,2.62µM,–
COCCNC(=O)C1(C)CCCN(C(=O)c2ccc(OC)c(OC)c2)C1 (stereo not given),–[18.4 µM],·,·,·,·
SMILES,RE007 growth inh,SARS PLP yeast,Pf growth 96h,Pf growth 48h,NS1 function inh
O=C(N/C=N/O)C1=NOC(CNc2ncc(C(F)(F)F)cc2Cl)C1 (stereo not given),–,–,–,·,–
Nc1ncc(Br)cc1S(=O)(=O)NCCC(=O)N1CCN(c2ccccn2)CC1,–,–,–,12µM,–
O=C(O)C1CCC(N2C(=O)c3c(Cl)c(Cl)c(Cl)c(Cl)c3C2=O)CC1 (stereo not given),·,–,?,–,–
COC(=O)c1cc2sc(Cl)cc2n1Cc1nc(-c2cccc(C)c2)oc1C,·,–,–,·,–
COc1cc(/C=C2\SC(=Nc3ccc(Cl)c(C(=O)O)c3)NC2=O)c(Br)c(Br)c1O,–,–,?,–,–
Clc1ccccc1CSC1=NCCN1,–,–,–,14.7µM,–
CC(Sc1ccccc1)C(=O)NCC(c1ccco1)N1CCCCC1 (stereo not given),–,–,?,?,·
COc1ccccc1N1CCN(C(=O)c2ccc(N(C)S(=O)(=O)c3ccccc3)cc2)CC1,–,–,–,?,–
NC(=S)NNc1ccnc2cc(Cl)ccc12,–,–,?,2.94µM,·
c1ccc(-c2cc(-c3nnc4n3N=C(c3ccc5ccccc5c3)CS4)[nH]n2)cc1,–,–,?,12µM,?
O=C(CN1CCN(c2cccc(C(F)(F)F)c2)CC1)N(C1CCCC1)C1CCS(=O)(=O)C1 (stereo not given),–,–,8.3µM,15µM,·
CCn1c(/C=C/Nc2ccccc2)[n+](CC)c2cc(Cl)c(Cl)cc21,–,–,?,7.38µM,–
Cc1ccc(N)cc1N,–,–,?,–,·
COc1ccccc1N(C(C)=O)c1nc(C)cc(C)c1C#N,–,–,9.3µM,–,–
CCCCNC(=O)c1ccc(CNc2c(N3CCC(C(=O)OCC)CC3)c(=O)c2=O)cc1,–,–,?,11.7µM,–
CCN(CC)P(=O)(Nc1ccccc1Br)c1ccc(N(C)C)cc1NC(=O)c1ccco1 (stereo not given),–,–,9.3µM,?,·
CC(C)Oc1ccc(/C=N/NC(=O)C(CSCc2ccccc2)NC(=O)c2ccc([N+](=O)[O-])cc2)cc1 (stereo not given),–,–,?,11.7µM,–
COc1ccccc1CN1CCC(CNS(=O)(=O)c2cc(-c3onc(C)c3C)ccc2OC)CC1,–,–,?,11.7µM,–
CC1=C([N+](=O)[O-])C(c2cccc(Br)c2)C2=C(N1)c1ccccc1C2=O (stereo not given),–,–,·,4.7µM,–
Cc1ccc(NC(=S)NCC23C=CC(O2)C2C(=O)N(c4ccc(C)cc4)C(=O)C23)cc1 (stereo not given),8.9µM,–,?,?,–
CCOC(=O)CSc1nc(C)cc(C)c1C#N,–,–,·,–,–
COc1cc2c(cc1OC)CN(CC(=O)Nc1ccc(S(=O)(=O)N3CCCC3)cc1)CC2,–,–,13.1µM,–,–
CC(=O)N1CCN(c2nc(-c3ccco3)c3c(c2C#N)CC(C)(C)SC3)CC1,–,–,?,?,–
Cc1ccc(S(=O)(=O)N2CCN(S(=O)(=O)c3ccccc3Br)CC2)cc1,–,–,·,·,·
CCCN1CCN(S(=O)(=O)c2c(C)[nH]c(C)c2C(=O)N2CCCCC2)CC1,–,–,–,–,–
